Experimental data published in PubChem BioAssay (Tox21).
“And” between values parts separate entries of the source, which are not always exact repeats. Equal values may be shown once. More than one record can exist for a structure, and the calls need not agree. The source made the active and inactive calls. Unless noted, calls come from the whole dose curve; as a rule, active = well fitted curve in the direction sought with a large enough effect in the repeat runs; inconclusive = weak or mixed curves; inactive = no such curve, though single readings can be large; an effect the other way counts as inactive or inconclusive.

Tests used:
[1] = qHTS assay to identify small molecule antagonists of the thyroid receptor (TR) signaling pathway - cell viability counter screen (AID 743064); note: nearly all actives have a fitted effect of over 50% in size; note: potency is the fitted concentration of half-maximal effect
In short: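 Viability of T3-stimulated (1 nM final) GH3.TRE-Luc cells is measured by CellTiter-Fluor fluorescence after 23.5 h compound exposure at 37 °C plus 30 min reagent incubation.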

[2] = qHTS assay to identify small molecule antagonists of the thyroid receptor (TR) signaling pathway (AID 743065); note: nearly all actives have a fitted effect of over 55% in size; note: potency is the fitted concentration of half-maximal effect
In short: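 Antagonism measured as loss of luciferase signal in GH3 cells stably carrying a TRE-luciferase reporter, co-treated with compound and T3 (1 nM final) for 23.5 h at 37 C. Viability was read in the same well by CellTiter-Fluor.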

[3] = tested on: thyroid hormone receptor (rat, GH3 cells); test: qHTS assay to identify small molecule agonists of the thyroid receptor (TR) signaling pathway (AID 743066; calls by dose curve)
[4] = target: Estrogen receptor (Homo sapiens) (UniProt P03372); test: qHTS assay to identify small molecule antagonists of the estrogen receptor alpha (ER-alpha) signaling pathway (AID 743069; active = well fitted curve in the direction sought with a large enough effect in the signal ratio in the repeat runs, not every such curve was filed as active; inconclusive = weak or mixed curves, or effect the other way; inactive = no such curve, though single readings can be large or run the other way; the % refers to the signal ratio; note: potency is the fitted concentration of half-maximal effect)
In short: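 Compound effects are measured against 17beta-estradiol stimulation in HEK293 cells with a UAS-controlled beta-lactamase reporter for ER-alpha. Exposure lasts 18 hr at 37C; LiveBLAzer B/G FRET substrate follows for 2 hr at room temperature.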

[5] = qHTS assay to identify small molecule antagonists of the estrogen receptor alpha (ER-alpha) signaling pathway - cell viability counter screen (AID 743074; calls by dose curve;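 note: HEK293 cells carrying ER-alpha-UAS-bla reporter stimulated with 17beta-estradiol; nearly all actives have a fitted effect of over 45% in size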)
[6] = target: Estrogen receptor (Homo sapiens) (UniProt P03372); test: qHTS assay to identify small molecule agonists of the estrogen receptor alpha (ER-alpha) signaling pathway (AID 743075; calls by dose curve; note: potency is the fitted concentration of half-maximal effect)
[7] = target: Estrogen receptor (Homo sapiens) (UniProt P03372); test: qHTS assay to identify small molecule agonists of the estrogen receptor alpha (ER-alpha) signaling pathway using the BG1 cell line (AID 743079); note: nearly all actives have a fitted effect of over 20% in size; note: potency is the fitted concentration of half-maximal effect
[8] = qHTS assay to identify small molecule antagonists of the estrogen receptor alpha (ER-alpha) signaling pathway using the BG1 cell line (AID 743080; calls by dose curve;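 note: BG1 cells stimulated with 17beta-estradiol alongside compound; nearly all actives have a fitted effect of over 25% in size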; note: potency is the fitted concentration of half-maximal effect)
In short: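 Luciferase inhibition measured with ONE-Glo after 30 min at RT in BG1Luc4E2 cells given test compounds and 17beta-estradiol for 21.5 h at 37 C; CellTiter-Fluor viability read in the same wells beforehand.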

[9] = qHTS assay to identify small molecule antagonists of the estrogen receptor alpha (ER-alpha) signaling pathway using the BG1 cell line - cell viability counter screen (AID 743081);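 note: compound given together with 17beta-estradiol as the ER stimulus; series mostly up to about 70 µM; nearly all actives have a fitted effect of over 45% in size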
Aromatase (Homo sapiens) = Aromatase (Homo sapiens) (UniProt P11511); test: qHTS assay to identify aromatase inhibitors (AID 743083); note: nearly all actives have a fitted effect of over 55% in size; note: potency is the fitted concentration of half-maximal effect
[10] = qHTS assay to identify aromatase inhibitors - cell viability counter screen (AID 743084);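 note: cells stimulated with testosterone during compound exposure; nearly all actives have a fitted effect of over 55% in size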; note: potency is the fitted concentration of half-maximal effect
[11] = qHTS assay to identify small molecule that activate the aryl hydrocarbon receptor (AhR) signaling pathway - cell viability counter screen (AID 743086); note: nearly all actives have a fitted effect of over 45% in size; note: potency is the fitted concentration of half-maximal effect
In short: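 Cytotoxicity counter screen: CellTiter-Fluor signal (30 min, 37 C) in 4000 HepG2 cells/well carrying the DRE-luciferase reporter, following 24 h compound exposure at 37 C.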

[12] = target: Peroxisome proliferator-activated receptor gamma (Homo sapiens) (UniProt P37231); test: qHTS assay to identify small molecule agonists of the peroxisome proliferator-activated receptor gamma (PPARg) signaling pathway (AID 743094; active = well fitted activation curve with a large enough effect in the signal ratio in the repeat runs, not every such curve was filed as active; inconclusive = weak or mixed curves, or effect the other way; inactive = no such curve, though single readings can be large or run the other way; the % refers to the signal ratio)
In short: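 Compounds dissolved in DMSO were added to PPARg UAS-bla HEK293H cells for 17 h at 37C, and reporter expression was quantified by fluorescence intensity after 1 h with LiveBLAzer B/G FRET substrate.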

[13] = qHTS assay for small molecule agonists of the antioxidant response element (ARE) signaling pathway - cell viability counter screen (AID 743203; calls by dose curve; note: nearly all actives have a fitted effect of over 55% in size; note: potency is the fitted concentration of half-maximal effect)
In short: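 Following 16 hrs of compound treatment at 37C, HepG2 cells with an ARE-controlled beta-lactamase gene were lysed with CellTiter-Glo. Luminescence was read after 30 min at room temperature.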

[14] = qHTS assay for small molecule activators of the heat shock response signaling pathway - cell viability counter screen (AID 743209); note: nearly all actives have a fitted effect of over 50% in size; note: potency is the fitted concentration of half-maximal effect
In short: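 Readout: CellTiter-Glo luminescence, 30 min at room temperature. System: HSE-bla HeLa cells, 1500/well, plated overnight. Treatment: compounds in DMSO, 5 h at 37 C.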

[15] = target: Aryl hydrocarbon receptor (Homo sapiens) (UniProt P35869); test: qHTS assay to identify small molecule that activate the aryl hydrocarbon receptor (AhR) signaling pathway (AID 743085); note: nearly all actives have a fitted effect of over 15% in size; note: potency is the fitted concentration of half-maximal effect;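 for activation: HG2L7.5c1 human HepG2 liver cells with stably integrated DRE-driven firefly reporter; series mostly up to about 70 µM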
In short: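 A multiplexed format paired cell viability (CellTiter-Fluor fluorescence) with AhR-dependent luciferase output (ONE-Glo luminescence) in the same wells of HepG2 DRE-luc cells after 24 h compound exposure at 37C.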

[16] = qHTS assay to identify small molecule antagonists of the peroxisome proliferator-activated receptor gamma (PPARg) signaling pathway - cell viability counter screen (AID 743194); note: nearly all actives have a fitted effect of over 55% in size; note: potency is the fitted concentration of half-maximal effect
In short: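 Viability was measured as CellTiter-Glo luminescence in GeneBLAzer PPARg UAS-bla HEK293H cells. These cells had been exposed 17 h at 37 C to compounds together with rosiglitazone at 50 nM final, with the beta-lactamase readout taken in the same wells.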

[17] = qHTS assay for small molecule agonists of the antioxidant response element (ARE) signaling pathway (AID 743202; active = well fitted activation curve with a large enough effect in the signal ratio in the repeat runs, not every such curve was filed as active; inconclusive = weak or mixed curves, or effect the other way; inactive = no such curve, though single readings can be large or run the other way; the % refers to the signal ratio; note: potency is the fitted concentration of half-maximal effect)
In short: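 An ARE-responsive beta-lactamase gene stably integrated in HepG2 cells serves as reporter. After 5 h plating and 16 h compound incubation at 37 C, fluorescence of the B/G FRET substrate was measured.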

Measured: Potency

Sequence of Aryl hydrocarbon receptor (Homo sapiens) (P35869 whole entry, looked up): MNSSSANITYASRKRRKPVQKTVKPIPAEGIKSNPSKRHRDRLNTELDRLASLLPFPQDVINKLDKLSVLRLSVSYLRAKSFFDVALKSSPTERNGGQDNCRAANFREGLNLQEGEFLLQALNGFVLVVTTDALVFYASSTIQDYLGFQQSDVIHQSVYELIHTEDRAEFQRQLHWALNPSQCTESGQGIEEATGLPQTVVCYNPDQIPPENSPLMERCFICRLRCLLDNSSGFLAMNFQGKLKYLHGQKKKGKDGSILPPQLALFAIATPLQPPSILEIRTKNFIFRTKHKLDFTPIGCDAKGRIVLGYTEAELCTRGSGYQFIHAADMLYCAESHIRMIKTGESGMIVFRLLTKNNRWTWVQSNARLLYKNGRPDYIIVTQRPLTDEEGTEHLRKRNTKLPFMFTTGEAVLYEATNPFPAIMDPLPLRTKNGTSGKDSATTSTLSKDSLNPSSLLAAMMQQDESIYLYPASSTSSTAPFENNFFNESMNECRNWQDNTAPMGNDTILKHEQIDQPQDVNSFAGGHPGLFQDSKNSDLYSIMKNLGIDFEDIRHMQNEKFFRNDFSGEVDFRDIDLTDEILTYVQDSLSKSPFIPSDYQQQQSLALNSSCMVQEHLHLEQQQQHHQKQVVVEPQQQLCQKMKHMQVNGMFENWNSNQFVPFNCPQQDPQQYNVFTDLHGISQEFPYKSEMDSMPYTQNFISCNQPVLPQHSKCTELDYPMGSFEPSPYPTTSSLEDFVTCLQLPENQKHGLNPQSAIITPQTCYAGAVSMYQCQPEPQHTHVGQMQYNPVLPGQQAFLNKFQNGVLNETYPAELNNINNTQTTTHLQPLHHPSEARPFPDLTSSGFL
Sequence of Estrogen receptor (Homo sapiens) (P03372 whole entry, looked up): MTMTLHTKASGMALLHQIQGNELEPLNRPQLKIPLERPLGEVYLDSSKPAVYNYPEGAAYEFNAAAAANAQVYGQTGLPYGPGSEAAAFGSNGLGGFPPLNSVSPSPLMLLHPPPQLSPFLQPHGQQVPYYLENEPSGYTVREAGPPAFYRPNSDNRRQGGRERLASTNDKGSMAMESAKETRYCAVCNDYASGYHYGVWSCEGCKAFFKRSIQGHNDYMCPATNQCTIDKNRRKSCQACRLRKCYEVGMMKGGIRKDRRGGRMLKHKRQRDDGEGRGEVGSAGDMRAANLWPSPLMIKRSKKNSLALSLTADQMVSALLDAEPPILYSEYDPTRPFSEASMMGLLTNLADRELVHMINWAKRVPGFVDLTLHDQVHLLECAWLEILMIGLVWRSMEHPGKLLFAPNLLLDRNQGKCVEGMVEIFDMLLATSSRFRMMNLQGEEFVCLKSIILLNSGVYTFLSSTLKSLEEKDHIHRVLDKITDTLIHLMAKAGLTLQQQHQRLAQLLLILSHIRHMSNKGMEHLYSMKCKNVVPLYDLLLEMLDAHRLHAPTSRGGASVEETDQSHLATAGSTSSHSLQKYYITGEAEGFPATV
Sequence of Aromatase (Homo sapiens) (P11511 whole entry, looked up): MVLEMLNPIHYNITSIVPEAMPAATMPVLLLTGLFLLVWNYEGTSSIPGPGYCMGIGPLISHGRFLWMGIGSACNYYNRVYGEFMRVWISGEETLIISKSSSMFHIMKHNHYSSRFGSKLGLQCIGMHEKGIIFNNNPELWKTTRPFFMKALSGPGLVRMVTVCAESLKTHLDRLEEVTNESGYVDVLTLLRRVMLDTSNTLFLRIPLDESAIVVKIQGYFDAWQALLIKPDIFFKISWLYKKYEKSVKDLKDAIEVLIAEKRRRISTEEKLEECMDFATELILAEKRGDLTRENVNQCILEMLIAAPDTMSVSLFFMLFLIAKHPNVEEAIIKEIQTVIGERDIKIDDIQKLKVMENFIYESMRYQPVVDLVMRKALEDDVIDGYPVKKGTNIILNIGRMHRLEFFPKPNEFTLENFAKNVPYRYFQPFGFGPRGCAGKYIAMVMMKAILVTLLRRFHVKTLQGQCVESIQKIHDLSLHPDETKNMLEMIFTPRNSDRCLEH
Sequence of Peroxisome proliferator-activated receptor gamma (Homo sapiens) (P37231 whole entry, looked up): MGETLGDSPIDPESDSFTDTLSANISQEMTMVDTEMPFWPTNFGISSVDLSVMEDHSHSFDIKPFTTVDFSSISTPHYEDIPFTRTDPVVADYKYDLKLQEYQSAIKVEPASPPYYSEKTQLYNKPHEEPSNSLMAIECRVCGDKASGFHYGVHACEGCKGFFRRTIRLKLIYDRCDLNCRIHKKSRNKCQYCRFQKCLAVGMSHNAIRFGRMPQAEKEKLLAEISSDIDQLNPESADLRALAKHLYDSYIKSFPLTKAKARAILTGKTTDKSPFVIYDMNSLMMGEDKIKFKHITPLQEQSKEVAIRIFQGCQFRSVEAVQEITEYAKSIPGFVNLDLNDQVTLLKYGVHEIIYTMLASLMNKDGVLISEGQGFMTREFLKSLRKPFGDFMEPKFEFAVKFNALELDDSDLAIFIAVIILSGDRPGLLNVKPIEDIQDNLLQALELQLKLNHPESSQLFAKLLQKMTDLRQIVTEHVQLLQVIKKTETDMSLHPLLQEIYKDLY

O=C(N[C@H](CO)[C@H](O)c1ccc([N+](=O)[O-])cc1)C(Cl)Cl
inactive: [1] | [2] | [3] | [4] | [5] | [6] | [7] | [8] | [9] | Aromatase (Homo sapiens) | [10] | [11] | [12] | [13] | [14]

CCOc1ccc([N+](=O)[O-])cc1
inactive: [3] | [15] | [11]
active: [1] 31.1 µM | [2] 31.1 µM | [4] 55.8 µM [inconclusive] | [6] 6.26 µM [inconclusive] | [7] 1.96 µM | Aromatase (Homo sapiens) 27.7 µM | [10] 55.3 µM | [14] 44.3 µM

CCCCCCCC/C=C\CCCCCCCC(=O)N(CCO)CCO
active: [1] 54.3 µM | [2] 68.3 µM | [4] 21.8 µM [inconclusive] | [8] 54.3 µM
inactive: [3] | [5] | [6] | Aromatase (Homo sapiens) | [10] | [15] | [11]

Nc1nc(NC2CC2)c2ncn([C@@H]3C=C[C@@H](CO)C3)c2n1
inactive: [1] | [2] | [3] | [4] | [5] | [6] | [9] | Aromatase (Homo sapiens) | [10] | [11] | [12]
active: [7] 2.66 µM | [15] 8.41 µM

C1CCc2nnnn2CC1
inactive: [1] | [2] | [3] | [4] | [5] | [6] | [7] | [8] | [9] | [10] | [11] | [12]

CC(=O)O[C@H]1C[C@@H]2CC[C@@H]3[C@H](CC[C@@]4(C)[C@H]3C[C@H]([N+]3(C)CCCCC3)[C@@H]4OC(C)=O)[C@@]2(C)C[C@@H]1[N+]1(C)CCCCC1
inactive: [1] | [2] | [3] | [4] | [6] | [7] | [8] | [9] | Aromatase (Homo sapiens) | [10] | [15] | [11] | [12]

CC(C)c1ccc2sc3ccccc3c(=O)c2c1
active: [7] 6.11 µM | [15] 30.6 µM | [17] 9.69 µM
inactive: [1] | [2] | [3] | [5] | [6] | [9] | Aromatase (Homo sapiens) | [10] | [11] | [16] | [13]

O=C1CCC(c2ccc(-n3ccnc3)cc2)=NN1
active: Aromatase (Homo sapiens) 6.68 µM | [15] 5.96 µM
inactive: [1] | [2] | [3] | [4] | [6] | [7] | [8] | [9] | [10] | [11] | [12]

Cc1cc(-c2ccc(N=Nc3ccc4c(S(=O)(=O)O)cc(S(=O)(=O)O)c(N)c4c3O)c(C)c2)ccc1N=Nc1ccc2c(S(=O)(=O)O)cc(S(=O)(=O)O)c(N)c2c1O
active: [2] 23.7 µM | Aromatase (Homo sapiens) 26.6 µM | [10] 23.7 µM
inactive: [1] | [3] | [4] | [6] | [9] | [15] | [12]
inactive and 29.8 µM (active): [11]

C[C@H](O)CN(C)C
inactive: [1] | [2] | [3] | [4] | [5] | [6] | [8] | [9] | Aromatase (Homo sapiens) | [10] | [11] | [12]

C(=C\c1ccncc1)/c1ccccc1
inactive and 21.1 µM (active): Aromatase (Homo sapiens)
active: [7] 13.3 µM
inactive: [1] | [2] | [3] | [4] | [5] | [6] | [9] | [10] | [11] | [12]

NC(=O)[C@@H]1C[C@]2(NC(=O)NC2=O)c2cc(F)ccc2O1
inactive: [1] | [2] | [3] | [4] | [5] | [6] | [7] | [8] | [9] | Aromatase (Homo sapiens) | [10] | [11] | [12]

Clc1nc(C(Cl)(Cl)Cl)c(Cl)c(Cl)c1Cl
inactive: [3] | [5] | [6] | [9] | [11]
active: [1] 21.7 µM | [2] 17.2 µM | [15] 61.1 µM | [16] 38.9 µM | [13] 30.6 µM | [14] 17.4 µM

CC(C)NCC1CCc2cc(CO)c([N+](=O)[O-])cc2N1 (centres undefined)
inactive: [1] | [2] | [3] | [4] | [5] | [6] | [7] | [8] | Aromatase (Homo sapiens) | [10] | [15] | [11] | [12]
